In PubChem BioAssay (Tox21):
“And” between values parts separate entries of the source, which are not always exact repeats. Equal values may be shown once. A number with no mark means an inactive call. Inconclusive results are not listed. A call without a number means that no potency is given here. The source made the active and inactive calls. Unless noted, calls follow the shape of the dose curve; as a rule, active = well fitted curve in the direction sought with a large enough effect in the repeat runs; inconclusive = weak or mixed curves; inactive = no such curve, though single readings can be large; an effect the other way counts as inactive or inconclusive.

What was measured:
[1] = qHTS assay for small molecule agonists of the p53 signaling pathway (AID 651631; calls by dose curve; also: nearly all actives have a fitted effect of over 15% in size; also: potency is read from the fitted curve at half-maximal effect)
In short: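 HCT-116 p53RE-bla reporter line, 16 h compound treatment at 37 °C, then fluorescence after 2 h with B/G FRET substrate.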

[2] = qHTS assay for small molecules that induce genotoxicity in human embryonic kidney cells expressing luciferase-tagged ATAD5 (AID 651632); also: nearly all actives have a fitted effect of over 15% in size
In short: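 ATAD5-luc HEK293T, 2,000 cells/well; cpd or DMSO pin-transferred; 16 hr, 37C/5% CO2; Amplite 30 min RT; luminescence.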

[3] = qHTS assay for small molecule agonists of the p53 signaling pathway - cell viability (AID 651633; calls by dose curve; also: nearly all actives have a fitted effect of over 30% in size; also: potency is read from the fitted curve at half-maximal effect)
In short: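 p53RE-bla cells, seeded at 4,000 per well and rested 5 h at 37 C/5% CO2, received compounds in DMSO for 16 h at 37 C. CellTiter-Glo was then added, and luminescence was read after 30 min at room temperature to gauge cytotoxicity.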

[4] = qHTS assay for small molecules that induce genotoxicity in human embryonic kidney cells expressing luciferase-tagged ATAD5 - cell viability (AID 651634; calls by dose curve; also: nearly all actives have a fitted effect of over 25% in size; also: potency is read from the fitted curve at half-maximal effect)
In short: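 Fluorescence from CellTiter-Fluor, reporting protease activity within live cells, served as the viability read-out. HEK293T cells carrying luciferase-tagged ATAD5 had been treated with compound for 15.5 hr at 37C.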

[5] = qHTS assay for small molecule disruptors of the mitochondrial membrane potential - cell viability (AID 720634; calls by dose curve; also: nearly all actives have a fitted effect of over 20% in size; also: potency is read from the fitted curve at half-maximal effect)
In short: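 Cells: HepG2, 2,000/well, attached overnight. Compound 1 hr, 37 C/5% CO2. +m-MPI dye, +CellTiter-Glo 30 min RT. Readout: luminescence (ATP).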

[6] = qHTS assay for small molecule disruptors of the mitochondrial membrane potential (AID 720635); also: potency is read from the fitted curve at half-maximal effect
In short: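 HepG2 cells (2,000/well) attached overnight at 37C, then took compound for 1 hr at 37C, 5% CO2. Mito-MPS dye was added for 30 min; fluorescence was read at 490/535 nm (monomers) and 540/590 nm (aggregates).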

[7] = qHTS assay to test for compound auto fluorescence at 590 nm (red) in HepG2 cells (AID 720674); also: potency is read from the fitted curve at half-maximal effect
In short: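 Intrinsic compound fluorescence in the red window (Ex/Em 540/590 nm) is measured in attached HepG2 cells exposed for 1 hr, DMSO vehicle as baseline, benchmarked to Rose Bengal sodium.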

[8] = qHTS assay to test for compound auto fluorescence at 535 nm (green) in HepG2 cells (AID 720675); also: potency is read from the fitted curve at half-maximal effect
[9] = qHTS assay to test for compound auto fluorescence at 460 nm (blue) in HEK293 cells (AID 720678)
In short: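 Intrinsic compound fluorescence is recorded in live HEK293 cultures after overnight incubation at 37C, 5% CO2, using excitation 405 nm and emission 460 nm. Values are referenced to triamterene.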

[10] = qHTS assay to test for compound auto fluorescence at 590 nm (red) in HEK293 cells (AID 720679); also: potency is read from the fitted curve at half-maximal effect
In short: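 Red autofluorescence, HEK293 cells: 2,000 cells/well; attach 4-5 hr 37C; add 23 nL cpd or DMSO; incubate o/n 37C 5% CO2; read Ex540/Em590; Rose Bengal sodium reference.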

[11] = qHTS assay to test for compound auto fluorescence at 535 nm (green) in HEK293 cells (AID 720680); also: potency is read from the fitted curve at half-maximal effect
[12] = qHTS assay to test for compound auto fluorescence at 460 nm (blue) in HEK293 cell free culture (AID 720681)
In short: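 Test compounds were pinned into cell-free culture medium (DMEM with 10% FBS) and fluorescence was read directly at Ex/Em 405/460 nm. Signals were expressed as fluorescence equivalents of triamterene, with DMSO vehicle as control.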

[13] = qHTS assay to test for compound auto fluorescence at 590 nm (red) in HEK293 cell free culture (AID 720683); also: potency is read from the fitted curve at half-maximal effect
In short: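 Tox21 10K library compounds were pinned into cell-free DMEM with 10% FBS and fluorescence was read at excitation 540 nm. Activity is expressed as Rose Bengal sodium equivalency.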

[14] = qHTS assay to test for compound auto fluorescence at 590 nm (red) in HepG2 cell free culture (AID 720684); also: potency is read from the fitted curve at half-maximal effect
In short: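 Red fluorescence (540 nm excitation, 590 nm emission) was measured after compound transfer into cell-free MEM supplemented with 10% FBS. Values are equivalencies against Rose Bengal sodium.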

[15] = qHTS assay to test for compound auto fluorescence at 460 nm (blue) in HepG2 cell free culture (AID 720685)
In short: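 Compound (23 nL) or DMSO pinned into cell-free MEM with 10% FBS; blue fluorescence read at 405/460 nm excitation/emission, expressed as auto-fluorescence equivalency to triamterene.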

[16] = qHTS assay to test for compound auto fluorescence at 535 nm (green) in HepG2 cell free culture (AID 720686); also: potency is read from the fitted curve at half-maximal effect
[17] = qHTS assay to test for compound auto fluorescence at 460 nm (blue) in HepG2 cells (AID 720687)
In short: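 Cells (2,000/well in MEM with 10% FBS) attached overnight at 37 C, then were exposed to compound or DMSO for 1 hr at 37 C, 5% CO2. Fluorescence read at Ex/Em 405/460 nm, expressed as triamterene-equivalent signal.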

[18] = target: Glucocorticoid receptor (Homo sapiens) (UniProt P04150); assay: qHTS assay to identify small molecule agonists of the glucocorticoid receptor (GR) signaling pathway (AID 720691; active = well fitted activation curve with a large enough effect in the signal ratio in the repeat runs, not every such curve was filed as active; the % refers to the signal ratio); conditions: GR-bla HeLa, beta-lactamase reporter ratio, 18 h; activation: at 62.4 µM (top of the series)
Glucocorticoid receptor (Homo sapiens), sequence (P04150 whole entry, looked up): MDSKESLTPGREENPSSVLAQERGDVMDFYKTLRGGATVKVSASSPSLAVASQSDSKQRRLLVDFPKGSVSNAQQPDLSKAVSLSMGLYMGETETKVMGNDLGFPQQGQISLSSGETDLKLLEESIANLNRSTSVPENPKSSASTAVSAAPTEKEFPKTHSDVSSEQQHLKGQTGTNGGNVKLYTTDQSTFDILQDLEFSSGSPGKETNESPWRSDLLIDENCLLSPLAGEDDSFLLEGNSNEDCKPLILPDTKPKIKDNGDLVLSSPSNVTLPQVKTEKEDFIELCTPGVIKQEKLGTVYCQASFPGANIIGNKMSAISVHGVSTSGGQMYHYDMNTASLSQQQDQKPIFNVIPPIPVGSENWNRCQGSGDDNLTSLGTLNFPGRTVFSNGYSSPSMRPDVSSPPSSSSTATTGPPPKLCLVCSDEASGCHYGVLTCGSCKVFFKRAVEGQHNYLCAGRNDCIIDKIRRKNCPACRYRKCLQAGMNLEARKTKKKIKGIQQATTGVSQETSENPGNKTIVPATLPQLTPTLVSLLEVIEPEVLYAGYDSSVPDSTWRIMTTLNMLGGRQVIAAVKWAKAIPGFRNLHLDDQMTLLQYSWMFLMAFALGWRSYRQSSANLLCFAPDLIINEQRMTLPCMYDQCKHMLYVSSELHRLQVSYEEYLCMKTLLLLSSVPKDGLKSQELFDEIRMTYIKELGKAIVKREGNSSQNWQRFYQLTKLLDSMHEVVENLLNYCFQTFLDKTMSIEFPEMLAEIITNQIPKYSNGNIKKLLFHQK
In short: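 Fluorescence intensity from LiveBLAzer B/G FRET substrate (2 h, room temperature) reports beta-lactamase expression driven by the glucocorticoid response element in GR-bla HeLa cells after 18 h compound exposure at 37 C.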

[19] = qHTS assay to test for compound auto fluorescence at 535 nm (green) in HEK293 cell free culture (AID 720682); also: potency is read from the fitted curve at half-maximal effect
In short: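 Steps: dispense DMEM/10% FBS into empty wells; pin in compound or DMSO; measure fluorescence at 485/535 nm. Values are fluorescein equivalents.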

[20] = target: Glucocorticoid receptor (Homo sapiens) (UniProt P04150); assay: qHTS assay to identify small molecule antagonists of the glucocorticoid receptor (GR) signaling pathway (AID 720692; active = well fitted inhibition curve with a large enough effect in the signal ratio in the repeat runs, not every such curve was filed as active; the % refers to the signal ratio)
In short: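 HeLa GR-bla cells; cmpd + dex 5 nM final, 18 h 37 C; LiveBLAzer B/G FRET substrate 2 h RT; fluorescence intensity read. Antagonist mode, qHTS.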
Tags tell the direction and shape of the fitted curve or compound fluorescence and quenching.

Row | Compound | Potency [1] | Potency [2] | Potency [3] | Potency [4] | Potency [5] | Potency [6] | Potency [7] | Potency [8] | Potency [9] | Potency [10] | Potency [11] | Potency [12] | Potency [13] | Potency [14] | Potency [15] | Potency [16] | Potency [17] | Potency [18] | Potency [19] | Potency [20]
1 | O=C(O)CCCCCCC(=O)O | inactive | inactive | inactive | inactive | inactive | inactive | inactive | inactive | inactive | inactive | inactive | inactive | inactive | inactive | inactive | inactive | inactive | inactive |  | 
2 | CO[C@H]1C=CO[C@@]2(C)Oc3c(C)c(O)c4c(O)c(cc(O)c4c3C2=O)NC(=O)/C(C)=C\C=C/[C@H](C)[C@H](O)[C@@H](C)[C@@H](O)[C@@H](C)[C@H](OC(C)=O)[C@@H]1C | inactive | inactive | inactive | inactive | inactive |  | inactive | inactive | inactive | inactive | inactive |  | inactive | inactive | inactive | inactive | inactive |  | inactive | 
3 | NC(=O)c1ccccc1N | inactive | inactive | inactive | inactive | inactive | inactive | inactive | inactive | inactive | inactive | inactive | inactive | inactive | inactive | inactive | inactive | inactive |  | inactive | 
4 | Cc1cccc(Br)c1 | inactive | inactive | inactive | inactive | inactive | inactive | inactive | inactive | inactive | inactive |  | inactive | inactive | inactive | inactive | inactive | inactive | inactive | inactive | inactive
5 | CCOC(=O)N1CCC(=C2c3ccc(Cl)cc3CCc3cccnc32)CC1 | 23.7 µM (active) and 61.1 µM (active) | inactive | 68.6 µM (active) | 43.3 µM (active) | 27.3 µM (active) | 29.8 µM (active) and 54.5 µM (active) | inactive | inactive |  | inactive | inactive | inactive | inactive | inactive | inactive | inactive | inactive | inactive | inactive | 
6 | CCCCCCCCCCCCCCCC | inactive | inactive | inactive | inactive | inactive | inactive | inactive | inactive | inactive | inactive | inactive |  | inactive | inactive | inactive | inactive | inactive | inactive | inactive | inactive
7 | ClC/C=C\CCl | inactive | inactive | inactive | inactive | inactive | inactive | inactive | inactive | inactive | inactive | inactive | inactive | inactive | inactive | inactive | inactive | inactive |  | inactive | 
8 | CCNc1nc(NC(C)CC)nc(OC)n1 (configuration not stated) | inactive | inactive | inactive | inactive | inactive | inactive | inactive | inactive |  | inactive |  | inactive | inactive | inactive | inactive | inactive | inactive | inactive | inactive | inactive
9 | O=S(=O)(O)CCCN1CCOCC1 | inactive | inactive | inactive | inactive | inactive | inactive | inactive | inactive | inactive | inactive | inactive | inactive | inactive | inactive | inactive | inactive | inactive | inactive | inactive | inactive
10 | CCN=c1cc2oc3cc(NCC)c(C)cc3c(-c3ccccc3C(=O)OCC)c-2cc1C | 48.4 µM (active) | inactive | 60.9 µM (active) and 15.4 µM (active) | 9.65 µM (active) and 6.86 µM (active) | inactive |  | 3.55 µM (active) and 3.98 µM (active) | 39.8 µM (active) and 35.5 µM (active) | inactive | 4.47 µM [fluorescent] (active) and 6.31 µM [fluorescent] (active) | 39.8 µM [fluorescent] (active) | inactive | 3.16 µM [fluorescent] (active) and 4.47 µM [fluorescent] (active) | 2.82 µM [fluorescent] (active) and 3.55 µM [fluorescent] (active) | inactive | 39.8 µM [fluorescent] (active) | inactive |  | 39.8 µM [fluorescent] (active) | 
11 | CCC(C)(C)c1cc(O)c(C(C)(C)CC)cc1O | 54.5 µM (active) | inactive | 43.3 µM (active) | 48.6 µM (active) | inactive | 4.86 µM (active) | inactive | inactive | inactive | inactive | inactive |  | inactive | inactive | inactive | inactive | inactive | inactive | inactive | 
12 | S=P(N1CC1)(N1CC1)N1CC1 | 14.4 µM (active) | inactive | inactive | inactive | inactive | inactive | inactive | inactive | inactive | inactive | inactive | inactive | inactive | inactive | inactive | inactive | inactive | inactive | inactive | inactive
13 | CCC(=O)OCCc1ccccc1 | inactive | inactive | inactive | inactive | inactive | inactive | inactive | inactive |  | inactive |  | inactive | inactive | inactive | inactive | inactive | inactive | inactive | inactive | inactive
